About 83,000 compounds went through this panel and 20% of them were active in at least one assay; those are over-represented in the sample as a whole.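 Compound tested at a single concentration for 48 hours in 96-well plates; a percent growth value below 10 was scored as active.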 Active and inactive are the calls of the source.
Test system: OVCAR-3 ovarian
Experiment: NCI-60 one-dose screen, 48 h (100 = growth as untreated, 0 = no growth, -100 = all killed)
Details: 10 µM unless noted
Procedure: Growth inhibition of the OVCAR-3 human tumor cell line is measured as a screen for anti-cancer activity. Cells are grown in 96 well plates and exposed to the test compound for 48 hours. Compounds are tested at a single concentration, which is 10^-5 M for most compounds. The reported endpoint is percent growth (GI% or GIPRCNT), where numbers from 0 - 100% represent growth inhibition, and numbers from -100% - 0 represent cell death. For example, a value of 40 represents 60% growth inhibition. A value of 0 means no net growth occurred over the course of the experiment. A value of -40 indicates 40% of cells at the beginning of the experiment died by the end of the experiment. A value of -100 means all cells are dead at the end of the experiment.
NCI-60 Human Tumor Cell Lines Screen was performed using the standard one-dose NCI protocol, which is described in more detail at https://dtp.cancer.gov/discovery_development/nci-60/default.htm.
Compounds with GIPRCNT values below 10 were considered active. Activity score was based on GIPRCNT using the following formula: […]
Score is 0 for GIPRCNT values of 100 or above, 50 for GIPRCNT values of 0, and 100 for GIPRCNT values of -100.

| SMILES | growth |
| --- | --- |
| COc1cc(-c2nn(C(C)(C)C)cc2-c2ccnc(NCCCNS(=O)(=O)c3ccc(C)cc3)n2)ccc1Cl | 95.5% (inactive) |
| NS(=O)(=O)c1ccc(-n2cc(CN3CCNCC3)nn2)cc1 | 111% (inactive) |
| Nc1nc(Nc2ccccc2SSc2ccccc2Nc2nc(N)nc(-c3ccccc3)n2)nc(-c2ccccc2)n1 | 90.3% (inactive) |
| c1ccc(C(c2nc3ncncc3[nH]2)N2CSc3nc4ccccc4n3C2)cc1 (stereo not given) | 105% (inactive) |
| Clc1ccc(N/N=c2/oc3ccccc3cc2-c2cc3ccccc3[nH]2)cc1 | 47.7% (inactive) |
| COc1cc2nc(Cl)nc(Nc3cccc(C4=Nc5c(N)nc(N)nc5NC(c5ccc(Cl)cc5)C4)c3)c2cc1OC (stereo not given) | 62.6% (inactive) |
| CNC(=O)c1c(NC(=O)c2ccccc2C(F)(F)F)sc2c1CCC(=O)C2 | 11.2% (inactive) |
| CC(C)(C)c1ccc(C(=O)Nc2sc3c(c2C(N)=O)CC/C(=N\O)C3)cc1 | 12.6% (inactive) |
| Cc1ccc(NC(=O)c2ccc(CN3CCOCC3)c(C(F)(F)F)c2)cc1Oc1ccc(-c2[nH]nc3ncnc(N)c23)cc1 | 93.2% (inactive) |
| C[C@@H](Nc1ncnc2ccc(-c3cnc(Cl)c(NS(C)(=O)=O)c3)cc12)c1ccccc1 | 44.6% (inactive) |
| O=C1C(c2ccccc2)=C(N2CCc3ccccc32)OC1(Cl)Cl | 3.88% (active) |
| C=CCn1c(-c2nc3ccc(C(=C(C#N)C#N)c4ccccc4)cc3[nH]2)cc2cc(Br)ccc21 | 51.2% (inactive) |
| C=C(C)[C@@H]1CC[C@]2(COCCCNCCC#N)CC[C@]3(C)[C@H](CC[C@@H]4[C@@]5(C)CC[C@H](OCCCNCCC#N)C(C)(C)[C@@H]5CC[C@]43C)[C@@H]12 | 71% (inactive) |
| Brc1ccccc1/C=N/Nc1nc(N/N=C/c2ccccc2Br)nc(N2CCOCC2)n1 | 85.2% (inactive) |
| COc1ccc(-c2nn(-c3ccc(S(C)(=O)=O)cc3)cc2/C=N/O)cc1 | 122% (inactive) |
| C#CCn1cccc1CNc1ccc(OC)cc1 | -84.7% (active) |
| N#Cc1cccc(CN2CCc3ncn(Cc4ccc(Cl)cc4)c(=O)c3C2)c1 | 21.7% (inactive) |
| Cn1cc(-c2nnc(N)nc2-c2c[nH]c3ccc(F)cc23)c2cc(F)ccc21 | 78.6% (inactive) |
| CC/C(=C/c1c(O)cccc1OC)c1ccc2c(OC)cccc2[o+]1 | 109% (inactive) |
| C[C@@H](Nc1c(C#N)cnc2ccc(-c3cnc(Cl)c(NS(C)(=O)=O)c3)cc12)c1ccccc1 | 4.33% (active) |

| SMILES | growth |
| --- | --- |
| Cc1ccc2c(c1)C13C(=C2Br)CCCN1C(=O)c1ccccc13 (stereo not given) | 94.8% (inactive) |
| Nc1ncc(-c2ccc3ncnc(N4CCc5cc(F)c(Cl)cc54)c3c2)cn1 | 13.5% (inactive) |
| N/C(=N\C(N)=N\c1nc2ccccc2s1)c1ccncc1Cl | 19.8% (inactive) |
| CC1(C)CC[C@]2(C(=O)N3CCOCC3)CC[C@]3(C)C(=CC[C@@H]4[C@@]5(C)C/C(=C/c6ccco6)C(=O)C(C)(C)[C@@H]5CC[C@]43C)[C@@H]2C1 | 86.9% (inactive) |
| O=C(Nc1nc2ccc([N+](=O)[O-])cc2s1)Nc1ccccc1Br | 25.9% (inactive) |
| C=CCn1c(SCC(=O)Nc2ccc(C(=O)/C=C/c3ccc(C)cc3)cc2)nnc1-c1c[nH]c2ccccc12 | 99.4% (inactive) |
| COc1cc(-c2nn(C(C)(C)C)cc2-c2ccnc(NCCCNS(=O)(=O)c3ccc(F)cc3)n2)ccc1Cl | 90.7% (inactive) |
| CCO/C=N/C1=C(C#N)C(c2ccc(F)cc2)c2sc3c(C)cccc3c2O1 (stereo not given) | -6.49% (active) |
| CS(=O)(=O)Nc1cc(-c2ccc3ncc(C#N)c(NCc4ccccc4)c3c2)cnc1Cl | -5.17% (active) |
| COc1cc2c(cc1OC)C(Sc1ccc(C)cc1)c1c(nc(N)c(C#N)c1N)O2 (stereo not given) | -80.7% (active) |
| FC(F)(F)c1cc(Nc2cccc(Oc3ccc(NC4=NCCN4)nc3)c2)ccc1Cl | -40.3% (active) |
| CCCn1cnc2c(c1=N)C(c1ccc(OC)cc1)c1sc3c(C)cccc3c1O2 (stereo not given) | 7.94% (active) |
| O=S(=O)(Oc1ccc(-c2nnc(Nc3ccccc3)s2)cc1)C(F)(F)C(F)(F)C(F)(F)C(F)(F)C(F)(F)C(F)(F)F | 108% (inactive) |
| CC(C)C[C@@H]1N[C@@]2(C(=O)Nc3ccccc32)[C@@H](c2ccc(F)cc2)[C@@H]1C(=O)c1ccc(O)cc1 | 96.9% (inactive) |
| CS(=O)(=O)c1ccc(-c2nn(-c3ccccc3)cc2/C=N/NC(=O)c2nc(N)n[nH]2)cc1 | 97.1% (inactive) |
| O=C(NNc1nc2cc(F)c(F)cc2n2c(CN3CC4CNCC4C3)ccc12)c1ncccn1 (stereo not given) | 34.6% (inactive) |
| COc1cc(-c2nnc(SCc3ccc(O)c4ncccc34)n2-c2ccccc2)cc(OC)c1OC | 6.44% (active) |
| Cc1cc2nc(C(Cl)Cl)nc(-c3cccs3)n2n1 | -30.9% (active) |
| COc1ccc(C2c3sc4c(C)cccc4c3Oc3nc(CC(=O)Nc4ccccc4)[nH]c(=O)c32)cc1 (stereo not given) | 93.9% (inactive) |
| C=C(C=O)[C@@H]1CC[C@]2(C)[C@H](C(=O)C=C3[C@H]4C[C@](C)(C(=O)OC)CC[C@]4(C)CC[C@]32C)[C@@]1(C)CCC#N | -47.2% (active) |
